# Measured values published in the supplement of paper PMC7366291.
# Where a name gives a salt, the structure may show the parent alone. ± gives the standard deviation.
# System: Danio rerio Tg(wt1b:EGFP) embryo, pronephros
# Test: glomerular separation, fold change vs DMSO control; higher = glomeruli further apart (abnormal)
# Details: 25 µM; exposure: 24-48 hpf
# In short: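 Every feature is expressed as a fold change relative to the averaged DMSO-treated embryos of the same day. The exposure ran from 24 to 48 hpf at 28.5°C, with dechorionated Tg(wt1b:EGFP) zebrafish embryos in HEPES-buffered E3 containing 0.003% PTU, 0.5% DMSO and 25 μM compound. Dorsal pronephros images taken in agarose-filled 96-well plates were reduced to maximum projections, on which 16 reference points were set by hand in Fiji for a macro to compute distances and angles. Values more than 2 SD from the feature mean were not used.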
row,SMILES,glomerular separation
1,O=C(O)c1cc(/N=N/c2ccc(S(=O)(=O)Nc3ccccn3)cc2)ccc1O [Sulfasalazine],0.959 ± 0.28
2,CN[C@@H]1[C@H](O)[C@H](NC)[C@H]2O[C@@]3(O)C(=O)C[C@@H](C)O[C@H]3O[C@@H]2[C@H]1O [Spectinomycin dihydrochloride],0.786 ± 0.48
3,CCCC(=O)Nc1ncnc2c1ncn2[C@@H]1O[C@@H]2COP(=O)(O)O[C@H]2[C@H]1OC(=O)CCC [Bucladesine sodium salt],0.912 ± 0.4
4,CN(C/C=C/C#CC(C)(C)C)Cc1cccc2ccccc12 [Terbinafine],1.03 ± 0.34
5,Cc1ccc(S(=O)(=O)NC(=O)NN2CC3CCCC3C2)cc1 (centres undefined) [Gliclazide],0.87 ± 0.46
6,COc1nc(N)nc2c1ncn2[C@@H]1O[C@H](CO)[C@@H](O)[C@@H]1O [Nelarabine],0.929 ± 0.39
7,"CC(C)NCC(O)c1cc(O)cc(O)c1 (centres undefined) [Metaproterenol sulfate, orciprenaline sulfate]",1.08 ± 0.74
8,C[N+]1(C)CCC(OC(=O)C(O)(c2ccccc2)C2CCCC2)C1 (centres undefined) [Glycopyrrolate],1.14 ± 0.48
9,CCCCC1C(=O)N(c2ccccc2)N(c2ccc(O)cc2)C1=O (centres undefined) [Oxyphenbutazone],1.27 ± 0.44
10,CCCCOc1ccc(C(=O)CCN2CCCCC2)cc1 [Dyclonine hydrochloride],0.982 ± 0.26
11,"Cc1cn([C@H]2C[C@H](N=[N+]=[N-])[C@@H](CO)O2)c(=O)[nH]c1=O [Zidovudine, AZT]",1 ± 0.41
12,COC(=O)Nc1nc2cc(C(=O)c3ccc(F)cc3)ccc2[nH]1 [Flubendazol],1.81 ± 0.69
13,Cc1cc(CC(=O)O)n(C)c1C(=O)c1ccc(Cl)cc1 [Zomepirac sodium salt],0.83 ± 0.4
14,Nc1ccccc1S(N)(=O)=O [2-Aminobenzenesulfonamide],0.99 ± 0.24
15,CN1CCC(OC(c2ccccc2)c2ccccc2)CC1 [Diphenylpyraline hydrochloride],1.02 ± 0.24
16,CCCCC[C@H](O)/C=C/[C@@H]1[C@@H](C/C=C\CCCC(=O)O)[C@@H](O)C[C@H]1O [Dinoprost trometamol],0.881 ± 0.18
17,O=C1C(CC[S+]([O-])c2ccccc2)C(=O)N(c2ccccc2)N1c1ccccc1 (centres undefined) [Sulfinpyrazone],1.21 ± 0.35

row,SMILES,glomerular separation
1,C#C[C@]1(O)CC[C@H]2[C@@H]3CCc4cc(O)ccc4[C@H]3CC[C@@]21C [Ethinylestradiol],1.64 ± 0.76
2,Cc1c(N)c(=O)n(-c2ccccc2)n1C [Ampyrone],0.975 ± 0.3
3,C[C@H](CS)C(=O)N1CCC[C@H]1C(=O)O [Captopril],1 ± 0.45
4,Cc1onc(-c2ccccc2Cl)c1C(=O)N[C@@H]1C(=O)N2[C@@H]1SC(C)(C)[C@@H]2C(=O)O [Cloxacillin sodium salt],1.06 ± 0.42
5,O=C1CN2Cc3c(ccc(Cl)c3Cl)N=C2N1 [Anagrelide],1.1 ± 0.67
6,CCn1cc(C(=O)O)c(=O)c2cc(F)c(N3CCNCC3)nc21 [Enoxacin],0.719 ± 0.29
7,NS(=O)(=O)c1cc2c(cc1Cl)NC(CC1CCCC1)NS2(=O)=O (centres undefined) [Cyclopenthiazide],0.818 ± 0.23
8,CC(=O)S[C@@H]1CC2=CC(=O)CC[C@]2(C)[C@H]2CC[C@@]3(C)[C@@H](CC[C@@]34CCC(=O)O4)[C@H]12 [Spironolactone],0.838 ± 0.13
9,NC[C@@H]1O[C@@H](O[C@H]2[C@H](O)[C@@H](O[C@H]3O[C@H](CO)[C@@H](O)[C@H](N)[C@H]3O)[C@H](N)C[C@@H]2N)[C@@H](O)[C@H](O)[C@H]1O [Kanamycin A sulfate],1.07 ± 0.33
10,COC1=CC(=O)C[C@@H](C)[C@]12Oc1c(Cl)c(OC)cc(OC)c1C2=O [Griseofulvin],0.952 ± 0.29
11,Cc1c(-c2ccccc2)oc2c(C(=O)OCCN3CCCCC3)cccc2c1=O [Flavoxate hydrochloride],1.17 ± 0.37
12,CC(C)N1CCN(c2ccc(OCC3COC(Cn4cncn4)(c4ccc(Cl)cc4Cl)O3)cc2)CC1 (centres undefined) [Terconazole],0.864 ± 0.17
13,CN(C)CCN(Cc1cccs1)c1ccccn1 [Methapyrilene hydrochloride],0.984 ± 0.37
14,NC12CC3CC(CC(C3)C1)C2 [Adamantamine fumarate],0.809 ± 0.31
15,O=C(NCCN1CCOCC1)c1ccc(Cl)cc1 [Moclobemide],0.89 ± 0.26
16,CCCCC1C(=O)N(c2ccccc2)N(c2ccccc2)C1=O [Phenylbutazone],5.01 ± 1.6
17,"CC(C)NCC(O)c1ccc(O)c(O)c1 (single isomer, unassigned; (+)) [(+)-Isoproterenol (+)-bitartrate salt]",1.57 ± 0.7
